About 5,500 (1.6%) of roughly 350,000 compounds were called active.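 The calls were made as follows: active = significant combined selectivity score with lowered wild-type GFP, culture density cut under 30%, mutant RFP and density less affected; inactive = any of these conditions unmet.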 The full list was thinned out, with actives kept by preference.
Experiment: GFP drop in mixed WT/humanized-ribosome E. coli culture – GFP/RFP fluorescence, OD600, single point, bacterial rRNA inhibitor project, primary screen (AID 720706)
Settings: E. coli WT GFP vs humanized-ribosome RFP mutants, 24 h; GFP signal change (wild-type ribosome): stronger effect = lower value, DMSO median 0, no signal -100; OD600 change: measured here: OD600 growth, DMSO median 0, no signal -100; RFP signal change: measured here: RFP humanized mutant strains, DMSO median 0, no signal -100, concentration not given here

SMILES	GFP signal change (wild-type ribosome)	OD600 change [%]	RFP signal change [%]
O=C(C[C@H]1C=C[C@H](NC(=O)CC2CC2)[C@@H](CO)O1)NCc1ccccc1	-2.86% (inactive)	-1.4	0.749
Cc1cc(C)c(C#N)c(SCc2[nH]nc3c2C(c2ccccc2)C(C#N)=C(N)O3)n1 (stereo not given)	-19.3% (active)	-14.2	7.29
O=C(C[n+]1cc(-c2ccc(Cl)c(Cl)c2)n2c1CCC2)c1cccs1	-50.7% (active)	-21.5	-14.4
CC(C)(C)NC(=O)NC(=O)CN1CCC(Cc2ccccc2)CC1	-31.9% (active)	-22.7	-1.62
COc1cccc(S(=O)(=O)N2C[C@H](O)COC[C@H]3O[C@@H](CC(=O)N4CCN(c5ccccc5)CC4)CC[C@@H]32)c1	-6.4% (inactive)	-3.12	2.98
CC(C)(C)OC(=O)N1CCC(C(=O)Nc2cccc(C(=O)NCCc3ccccc3)c2)CC1	2.29% (inactive)	6.05	0.0785
COc1ccc2c3c(n(C)c2c1)[C@H](CO)N(Cc1cccnc1)CC31CCN(Cc2cccnc2)CC1	-3.41% (inactive)	7.26	0.685
CC1CCN(C(=O)CCNC(=O)c2ccccc2)CC1	9.31% (inactive)	16.3	-0.0995
CN(C)CCOc1ccc(Cl)cc1C(C)(C)C	-1.5% (inactive)	4.96	1.97
COc1ccc(C#Cc2ccc([C@H]3[C@H]4CN(C(=O)c5cccnc5)CC(=O)N4[C@H]3CO)cc2)cc1	0.302% (inactive)	-5.28	2.11
C[C@H](NC(=O)C[C@@H]1C[C@@H]2c3cc(NS(=O)(=O)c4ccc(F)cc4)ccc3O[C@@H]2[C@@H](CO)O1)c1ccccc1	-27.2% (active)	-16.8	2.38
CCS(=O)(=O)N1Cc2cc(C(=O)N(C)C)nc(-c3cccc(-c4ccc(C#N)cc4)c3)c2[C@H]1CCO	1.6% (inactive)	-8.16	0.491
Cc1ccc(C(=O)NN(CCC#N)C2=NS(=O)(=O)c3ccccc32)cc1	11% (inactive)	11	1.04
O=C(c1ccc(F)cc1)N1CC(=O)N2[C@H](CO)[C@H](c3ccc(-c4ccccc4F)cc3)[C@@H]2C1	0.409% (inactive)	-9.64	3.17
C[C@H](CO)N1C[C@H](C)[C@H](CN(C)Cc2ccc(C(=O)Nc3ccccc3N)cc2)Oc2ccc(NS(C)(=O)=O)cc2C1=O	5.88% (inactive)	6.32	0.92
COc1ccc(C2=CN(Cc3ccccc3)C(c3ccc(OC)cc3)CC2=O)cc1 (stereo not given)	-23.8% (inactive)	-12.9	3.14
COc1ccc(C#Cc2ccc([C@@H]3[C@H](CO)N4C(=O)CN(C(C)=O)C[C@@H]34)cc2)cc1	-2.96% (inactive)	-13.2	-2.12
S=C(c1ccc(-c2ccccc2)o1)N1CCCCC1	-28.2% (active)	-14.7	-0.16
Cc1noc(C)c1S(=O)(=O)Nc1ccc2c(c1)C(=O)N([C@@H](C)CO)C[C@@H](C)[C@@H](CN(C)S(=O)(=O)c1ccccc1)OCCCC[C@H](C)O2	-1.55% (inactive)	-7.72	-2
Cc1ccc(S(=O)(=O)N2CCN(C(=O)c3cccs3)CC2)cc1	0.592% (inactive)	-2.53	-0.742
Cc1ccc(NC(=O)COC(=O)C2C3CC4OC(=O)C2C4C3)cc1Cl (stereo not given)	-1.3% (inactive)	-3.04	-5.78
O=C(c1cccc(S(=O)(=O)N2CCCCCC2)c1)N1CCN(Cc2ccccc2)CC1	-2.42% (inactive)	-10.1	4.63
CC(C)(C)c1ccc(CCC2OCC(CN3CCOCC3)O2)cc1 (stereo not given)	-33.2% (active)	-11.3	-5.34
COc1ccc(NC(=O)N(C)C[C@@H]2Oc3ccc(NS(=O)(=O)c4ccc(C)cc4)cc3CC(=O)N([C@@H](C)CO)C[C@H]2C)cc1	0.124% (inactive)	-3.65	1.41

SMILES	GFP signal change (wild-type ribosome)	OD600 change [%]	RFP signal change [%]
Brc1ccc2c(c1)[C@H]1OCC[C@H]1[C@@H](c1cccs1)N2	-43.8% (active)	-30.6	-11.9
COc1cccc(CNC(=O)COC(=O)CN2C(=O)NC3(CCCCC3C)C2=O)c1 (stereo not given)	3.13% (inactive)	0.95	0.493
CCOC(=O)N1CCN(C(=O)c2ccccc2N(Cc2ccccc2)S(=O)(=O)c2ccc(OC)cc2)CC1	-25.8% (active)	-20.1	0.913
Cc1cc(C(=O)COC(=O)C2CC2)c(C)n1-c1ccc(F)cc1	-25.1% (active)	-8.48	-5.46
O=C(Nc1ccccc1N1CCN(C(=O)c2ccccc2)CC1)c1ccco1	-8.24% (inactive)	-9.77	-0.948
CCc1cccc(NC(=O)CCNS(=O)(=O)c2cccc3nonc23)c1	-13.3% (inactive)	-12.7	18.6
CN1C(=O)c2cc(NC(=O)c3ccc(Cl)cc3)ccc2OC[C@H]2O[C@H](CC(=O)O)CC[C@H]21	1.69% (inactive)	1.68	-1.26
C=CCNC(=S)N1CCc2[nH]c3ccccc3c2C1	1.71% (inactive)	-2.66	1.19
N#C[C@H]1[C@H](c2ccccc2-c2ccc(F)cc2)[C@H](CO)N1C(=O)Cc1ccncc1	-3.78% (inactive)	7.17	-0.986
COc1ccc(-c2ccc3c(c2)[C@H]2[C@H](CCN2C(=O)C2CCOCC2)[C@H](CO)N3C)cc1	-4.42% (inactive)	-4.78	-1.56
COc1ccc(NC(=O)Nc2ccc3c(c2)C(=O)N([C@@H](C)CO)C[C@@H](C)[C@@H](CN(C)Cc2ccncc2)OCCCC[C@@H](C)O3)cc1	-3.01% (inactive)	-5.38	9.15
O=c1oc(-c2ccccc2NS(=O)(=O)c2ccc(Cl)cc2)nc2ccccc12	-33.6% (active)	-24.4	0.207
Cc1ccc(C)c(NC(=O)c2cc(-c3cc(C)cc(C)c3O)n[nH]2)c1	-26.5% (active)	-6.64	-4.96
CN1[C@@H]2c3ccc(-c4ccc(F)cc4)c(=O)n3C[C@H]1[C@H](CO)[C@H]2C(=O)NC1CCC1	0.894% (inactive)	-1.58	-1.53
CN1c2ccc(Br)cc2[C@H]2[C@H](CCN2S(=O)(=O)c2ccc(F)cc2)[C@@H]1CO	-56.1% (inactive)	-75.9	-12.6
COC(=O)c1cc2c(N)c(C(=O)c3ccc(Cl)cc3)sc2nc1C(OC)OC	19.9% (inactive)	8.88	2.24
S=c1nc2ccccc2c2nc(-c3cccnc3)[nH]n12	-0.36% (inactive)	-3.58	-4.9
C[C@H](NC(=O)N(C)C[C@@H]1OCc2ccccc2-c2ccccc2C(=O)N([C@H](C)CO)C[C@@H]1C)c1ccccc1	-0.824% (inactive)	6	-2.69
Cc1ccccc1NC(=O)c1cc(S(=O)(=O)Nc2cccc(C(=O)O)c2)ccc1Cl	9.89% (inactive)	8.39	-0.677
O=C(CSc1nc2ccccc2[nH]1)N/N=C/C=C\c1ccccc1[N+](=O)[O-]	-28.1% (active)	3.26	1.21
S=C(NCc1cccnc1)Nc1ccc(Cl)cc1Cl	-27.1% (active)	-3.2	-7.63
COCc1cn(CC[C@H]2CC[C@H](NC(=O)c3ccncc3)[C@H](CO)O2)nn1	1.82% (inactive)	6.54	-3.21
Clc1ccc(C[n+]2cc(-c3ccccc3)n3c2CCC3)cc1	2.79% (inactive)	-1.72	-0.921
COC(=O)C[C@H]1C[C@H]2c3cc(NC(=O)NC4CCCCC4)ccc3O[C@H]2[C@H](CO)O1	3.18% (inactive)	0.77	1.45

SMILES	GFP signal change (wild-type ribosome)	OD600 change [%]	RFP signal change [%]
CCOc1ccc(C(C)=O)cc1COC(=O)c1cnc(Cl)c(Cl)c1	4.75% (inactive)	3.34	-2.34
C[C@@H]1CN([C@H](C)CO)C(=O)c2cc(-c3ccncc3)cnc2O[C@H]1CN(C)C	-0.119% (inactive)	3.91	0.159
O=C(NCCNc1ccccc1[N+](=O)[O-])c1ccccc1F	-8.66% (inactive)	7.69	-6.27
N#C[C@H]1[C@@H](c2ccc(C#CC3CCCC3)cc2)[C@H](CO)N1C(=O)Nc1ccc(F)cc1	-20.3% (inactive)	-36.1	20.2
C[C@@H]1CN([C@@H](C)CO)S(=O)(=O)c2ccc(Br)cc2O[C@H]1CN(C)S(=O)(=O)c1ccccc1	-30.9% (inactive)	-59.2	14
COC(=O)[C@@]1(C)[C@H]2C(=O)N(Cc3ccccc3)C(=O)[C@H]2[C@H]2CN=C(SCC3CC3)N21	-47.6% (inactive)	-80	-15.4
C[C@@H]1CN([C@H](C)CO)C(=O)c2c(c3ccccc3n2C)-c2ccccc2CO[C@@H]1CN(C)Cc1ccccc1C(F)(F)F	3.48% (inactive)	-2.02	-4.51
CCC(=O)N1CC2(CN(C(=O)Nc3ccccc3F)C2)c2c([nH]c3cc(OC)ccc23)[C@H]1CO	-3.51% (inactive)	-1.81	1.22
Cc1cccc(N2C(=O)SC(N(CC(=O)O)c3cccc(C)c3)C2=O)c1 (stereo not given)	2.86% (inactive)	2.55	2.75
CCCN1[C@H](C(=O)N[C@H](C)c2ccccc2)[C@@H](CO)[C@@H]2Cn3c(ccc(-c4ccccc4)c3=O)[C@@H]21	-1.92% (inactive)	-37.1	14.2
O=C(COC(=O)Cc1ccc(Br)cc1)Nc1c(F)c(F)c(F)c(F)c1F	-24.2% (active)	-11.5	3.44
COc1ccc2c3c(n(C)c2c1)[C@@H](CO)N(C(C)=O)CC31CCN(Cc2ccc(Cl)cc2)CC1	-1.69% (inactive)	-3.51	1.83
Fc1cccc(Cl)c1CSc1ccc(-c2ccco2)nn1	-21.1% (active)	-7.59	0.773
CCOCCCNC(=O)C1(O)c2cc(Br)ccc2NC(=O)N1c1ccc(C)c(C)c1 (stereo not given)	4.8% (inactive)	3.91	0.676
CO[C@@H]1CN(C)C(=O)c2cc(NC(=O)C3CCCC3)ccc2OC[C@@H](C)N(C(=O)Nc2ccc(C(F)(F)F)cc2)C[C@H]1C	-37.8% (active)	-17.8	-5.86
O=[N+]([O-])c1cc([N+](=O)[O-])c2cccnc2c1O	-15.7% (inactive)	19.1	3.26
Cn1nc(-c2ccccc2)c2cc([N+](=O)[O-])ccc21	0.085% (inactive)	1.86	-0.696
Cc1ccc(S(=O)(=O)N[C@H]2CC[C@@H](CC(=O)NCCCN(C)C)O[C@H]2CO)cc1	4.5% (inactive)	5.89	-1.14
COCC(=O)N1CC(=O)N2[C@H](CO)[C@@H](c3ccc(C#CC4CCCCC4)cc3)[C@@H]2C1	-1.52% (inactive)	-39.4	13.9
S=c1[nH]nc(-c2cccs2)n1/N=C/c1cn(-c2ccccc2)nc1-c1ccc(Cl)cc1	5.75% (inactive)	18.1	0.386
Cc1noc(C)c1S(=O)(=O)Nc1ccc2c(c1)CC(=O)N([C@@H](C)CO)C[C@H](C)[C@H](CN(C)C(=O)Nc1cccc3ccccc13)O2	-2.17% (inactive)	-1.79	1.2
C[C@H]1CN([C@@H](C)CO)C(=O)c2cc(NS(C)(=O)=O)ccc2O[C@@H]1CN(C)S(=O)(=O)c1ccc(Cl)cc1	2.05% (inactive)	0.615	0.846

From PubChem BioAssay AID720706 (Broad Institute, 2013)
